# Experimental data published in PubChem BioAssay AID1159580 (chemical genetic matrix, 2015).
# In all, about 5,500 compounds went through this assay and about 2,000 (36%) were called active. Not shown: some 18% with an inconclusive outcome. The list shows a part of the results. Unmarked numbers belong to inactive results. Cut-off read from the data, not from the text of the source: active = normalized growth mostly below about 0.91 (no sharp cut-off); inconclusive = no clear call, values can overlap the other calls; inactive = mostly above about 0.92.
# Experiment: chemical genetic growth profiling, strain panel (AID 1159580);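 note: tested at 20 µM; growth read once vehicle control cultures reached saturation at 30 °C; 1 = growth at the plate median or of vehicle wells; lower values mean less growth of the strain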
# Settings: S. cerevisiae deletion strains, growth OD
compound,measurement,setting,value
S=C(Nc1ccc(Cl)cc1Cl)N(c1cccc(Cl)c1)c1nc2ccccc2s1,normalized growth,"locus YAR019C, strain CDC15, hits give low values",0.956
same,normalized growth,"locus YBL105C, strain PKC1, hits give low values",0.96
same,normalized growth,"locus YBR135W, strain CKS1, hits give low values",0.951
same,normalized growth,"locus YBR136W, strain MEC1, hits give low values",0.962
same,normalized growth,"locus YBR160W, strain CDC28, hits give low values",0.964
same,normalized growth,"locus YDL017W, strain CDC7, hits give low values",0.96
same,normalized growth,"locus YDL028C, strain MPS1, hits give low values",0.963
same,normalized growth,"locus YDL101C, strain DUN1, hits give low values",0.987
same,normalized growth,"locus YDL108W, strain KIN28, hits give low values",0.955
same,normalized growth,"locus YDL132W, strain cdc53, hits give low values",0.967
same,normalized growth,"locus YDL214C, strain PRR2, hits give low values",0.821
same,normalized growth,"locus YDR052C, strain DBF4, hits give low values",0.964
same,normalized growth,"locus YDR054C, strain cdc34, hits give low values",0.955
same,normalized growth,"locus YDR226W, strain ADK1, hits give low values",0.954
same,normalized growth,"locus YDR477W, strain SNF1, hits give low values",0.778
same,normalized growth,"locus YER123W, strain YCK3, hits give low values",0.778
same,normalized growth,"locus YER133W, strain GLC7, hits give low values",0.765
same,normalized growth,"locus YFL009W, strain cdc4, hits give low values",0.951
same,normalized growth,"locus YFL029C, strain CAK1, hits give low values",0.962
same,normalized growth,"locus YFR003C, strain YPI1, hits give low values",0.961
same,normalized growth,"locus YFR019W, strain FAB1, hits give low values",0.878
same,normalized growth,"locus YFR028C, strain CDC14, hits give low values",0.949
same,normalized growth,"locus YGR040W, strain KSS1, hits give low values",0.785
same,normalized growth,"locus YGR052W, strain FMP48, hits give low values",0.846
same,normalized growth,"locus YGR092W, strain DBF2, hits give low values",0.598
same,normalized growth,"locus YHR030C, strain SLT2, hits give low values",0.674 (active)
same,normalized growth,"locus YHR079C, strain IRE1, hits give low values",0.779
same,normalized growth,"locus YHR082C, strain KSP1, hits give low values",0.871
same,normalized growth,"locus YHR205W, strain SCH9, hits give low values",0.778
same,normalized growth,"locus YIL147C, strain SLN1, hits give low values",0.963
same,normalized growth,"locus YJL095W, strain BCK1, hits give low values",0.75
same,normalized growth,"locus YJL128C, strain PBS2, hits give low values",0.933
same,normalized growth,"locus YJL157C, strain FAR1, hits give low values",0.794
same,normalized growth,"locus YJR016C, strain ILV3, hits give low values",0.955
same,normalized growth,"locus YJR066W, strain TOR1 (second series), hits give low values",0.714
same,normalized growth,"locus YJR066W, strain TOR1, hits give low values",0.777
same,normalized growth,"locus YKL048C, strain ELM1, hits give low values",0.885
same,normalized growth,"locus YKL067W, strain YNK1, hits give low values",0.835
same,normalized growth,"locus YKL101W, strain HSL1, hits give low values",0.823
same,normalized growth,"locus YKL193C, strain SDS22, hits give low values",0.957
same,normalized growth,"locus YKL203C, strain TOR2, hits give low values",0.849
same,normalized growth,"locus YLR113W, strain HOG1, hits give low values",0.743 (active)
same,normalized growth,"locus YLR133W, strain CKI1, hits give low values",0.783
same,normalized growth,"locus YLR403W, strain SFP1, hits give low values",0.664
same,normalized growth,"locus YML070W, strain DAK1, hits give low values",0.795
same,normalized growth,"locus YMR001C, strain CDC5, hits give low values",0.951
same,normalized growth,"locus YMR205C, strain PFK2 (second series), hits give low values",0.82
same,normalized growth,"locus YMR277W, strain FCP1, hits give low values",0.95
same,normalized growth,"locus YNL006W, strain LST8, hits give low values",0.955
same,normalized growth,"locus YNL020C, strain ARK1, hits give low values",0.763
same,normalized growth,"locus YNL161W, strain CBK1, hits give low values",0.949
same,normalized growth,"locus YNL183C, strain NPR1, hits give low values",0.817
same,normalized growth,"locus YNL207W, strain RIO2, hits give low values",0.955
same,normalized growth,"locus YNL222W, strain SSU72, hits give low values",0.963
same,normalized growth,"locus YNL307C, strain MCK1 (second series), hits give low values",0.784
same,normalized growth,"locus YOL078W, strain AVO1, hits give low values",0.957
same,normalized growth,"locus YOL136C, strain PFK27, hits give low values",0.816
same,normalized growth,"locus YOR061W, strain CKA2, hits give low values",0.712
same,normalized growth,"locus YOR119C, strain RIO1, hits give low values",0.811
same,normalized growth,"locus YOR231W, strain MKK1, hits give low values",0.809
same,normalized growth,"locus YOR329C, strain SCD5, hits give low values",0.962
same,normalized growth,"locus YPL031C, strain PHO85, hits give low values",0.734
same,normalized growth,"locus YPL153C, strain RAD53, hits give low values",0.811
same,normalized growth,"locus YPL204W, strain HRR25, hits give low values",0.719
same,normalized growth,"locus YPL209C, strain IPL1, hits give low values",0.96
same,normalized growth,"locus YPL256C, strain CLN2, hits give low values",0.791 (active)
same,normalized growth,"locus YPR025C, strain CCL1, hits give low values",0.961
same,normalized growth,"locus YPR106W, strain ISR1, hits give low values",0.961
same,normalized growth,"locus YPR111W, strain DBF20, hits give low values",0.949
same,normalized growth,"strain NNK1, hits give low values",0.951
same,normalized growth,"strain TSCII, hits give low values",0.954
